High-throughput results deposited in PubChem BioAssay by National Center for Advancing Translational Sciences (NCATS).
HP1b chromo inh: HTS for Inhibitors of HP1-beta Chromodomain Interactions with Methylated Histone Tails; Chromobox protein homolog 1 (Homo sapiens), P83916; AlphaScreen HP1-beta / biotin-H3K9me3 peptide binding; Potency, µM (top dose mostly 114 µM), actives largely listed as inhibitors; 390,000 compounds, 0.56% hits; AID 540317, 2011; also: nearly all actives have a fitted effect of over 70% in size
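Compound inhibition of the preformed complex between 50 nM HP1-beta and 50 nM biotinylated H3K9me3 peptide was read by AlphaScreen. Buffer was PBS pH 7.4 with 0.01% Tween-20. Incubations ran 30 min at room temperature, with 10 ug/mL donor/acceptor beads.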
PLK1 PBD inh: qHTS for Inhibitors of PLK1-PDB (polo-like kinase 1 - polo-box domain): Primary Screen; Serine/threonine-protein kinase PLK1 (Homo sapiens), P53350; AID 720504, 2013; Plk1 PBD binding of FITC phosphopeptide, fluorescence polarization; 360,000 compounds, 2.8% hits; Potency, µM, usual class: inhibitors; also: series mostly up to about 57 µM; nearly all actives have a fitted effect of over 65% in size
Target sequence (P53350 whole entry, looked up, the tested form may be a part): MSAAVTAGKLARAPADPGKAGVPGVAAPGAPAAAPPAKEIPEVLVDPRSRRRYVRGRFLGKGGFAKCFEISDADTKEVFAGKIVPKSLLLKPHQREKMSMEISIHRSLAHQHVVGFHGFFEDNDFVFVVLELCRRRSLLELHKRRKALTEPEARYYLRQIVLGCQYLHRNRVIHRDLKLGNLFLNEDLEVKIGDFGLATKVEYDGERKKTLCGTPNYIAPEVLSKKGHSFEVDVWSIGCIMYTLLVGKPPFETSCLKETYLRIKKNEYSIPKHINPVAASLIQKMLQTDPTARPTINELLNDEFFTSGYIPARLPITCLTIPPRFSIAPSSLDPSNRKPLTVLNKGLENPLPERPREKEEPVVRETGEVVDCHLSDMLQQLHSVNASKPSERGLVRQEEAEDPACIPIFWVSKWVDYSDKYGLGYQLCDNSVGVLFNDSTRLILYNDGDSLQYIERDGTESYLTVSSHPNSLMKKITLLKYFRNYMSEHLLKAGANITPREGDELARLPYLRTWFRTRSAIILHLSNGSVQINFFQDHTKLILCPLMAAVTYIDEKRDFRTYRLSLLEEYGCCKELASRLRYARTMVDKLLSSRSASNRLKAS
G9a block: qHTS Assay for Inhibitors of Histone Lysine Methyltransferase G9a; Histone-lysine N-methyltransferase EHMT2 (Homo sapiens), Q96KQ7; G9a H3K9 monomethylation, AlphaScreen, 2 h; Potency, µM (doses to about 102 µM), most hits filed as inhibitors; 350,000 compounds, 8.8% hits; also: nearly all actives have a fitted effect of over 75% in size
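Methyltransferase reactions run at room temperature for 2 h (20 nM enzyme, 500 nM biotin-H3K9 peptide, 20 uM SAM) after a 15 min compound preincubation; product detected by AlphaScreen beads and anti-H3K9me1 antibody.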
BAZ2B inh: qHTS Assay for Inhibitors of BAZ2B; Bromodomain adjacent to zinc finger domain protein 2B (Homo sapiens), Q9UIF8; AlphaScreen BAZ2B-H3K14Ac peptide displacement; Potency, µM (titrated, usually from 114 µM), usual class: inhibitors; 360,000 compounds, 4.4% hits; also: nearly all actives have a fitted effect of over 60% in size
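Inhibition is scored as reduced AlphaScreen emission. The BAZ2B/b-H3(5-23)K14Ac complex (50 nM each) in PBS pH 7.4, 0.01% Tween-20 meets compound (up to 110 uM) for 30 min at RT before bead addition.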
12-LOX inh: Primary qHTS assay for inhibitors of human arachidonate 12S-lipoxygenase (ALOX12): Round 2; Polyunsaturated fatty acid lipoxygenase ALOX12 (Homo sapiens), P18054; purified 12hLO, xylenol orange hydroperoxide absorbance; Potency, µM (highest dose often 108 µM), most hits filed as inhibitors; 580,000 compounds, 1.1% hits; AID 1671190, 2021
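Purified human 12hLO (150 nM final) in 25 mM Hepes, 0.01% Triton X-100, pH 7.0 was preincubated 15 min at room temperature with compound. Then 40 uM arachidonic acid was added, 30 min. Hydroperoxide was read by Fe-XO absorbance ratio 573/405 nm.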
JMJD2A Tudor inh: qHTS Assay for Inhibitors of JMJD2A-Tudor Domain; Lysine-specific demethylase 4A (Homo sapiens), O75164; AlphaScreen JMJD2A-Tudor / H3K4me3 peptide binding; Potency, µM (titrated, usually from 114 µM), most hits filed as inhibitors; 390,000 compounds, 4.4% hits; AID 504339, 2011; also: nearly all actives have a fitted effect of over 50% in size
Of the large screens only hits and unclear results are named; the others gave an inactive call. This is a sample that favours compounds with a hit; in the whole collection about 9% have one here. Calls follow the shape of the dose curve; as a rule, active = well fitted curve in the direction sought with a large enough effect; inconclusive = small, poorly fitted or top-dose-only effect, or another doubt; inactive = no such curve, though single readings can be large; an effect the other way counts as inactive or inconclusive.

O=C(Nc1nnc(-c2ccc(Cl)cc2)o1)C1=COCCO1	BAZ2B inh 50µM, JMJD2A Tudor inh inconclusive
COc1ccccc1NC(=O)CN1CCN(CC(=O)Nc2ccc(S(N)(=O)=O)cc2)CC1	G9a block 44.7µM
O=C(COC(=O)/C=C/c1ccco1)NCc1ccccc1Cl	G9a block 45µM
CCOC(=O)C1(CCOc2ccccc2)CCN(Cc2ccncc2)CC1	BAZ2B inh inconclusive (no result: G9a block)
CC1CCN(C(=O)N[C@@H](Cc2ccccc2)C(=O)O)CC1	none
CCCCCCCOc1ccc(OC(=O)c2ccc(OCCCCCC)cc2)cc1	none (no result: HP1b chromo inh, PLK1 PBD inh, G9a block, BAZ2B inh, JMJD2A Tudor inh)
O=C(Cc1cccnc1)N1CCC(c2nc(C3CC3)no2)C1 (stereo not given)	none (no result: HP1b chromo inh, PLK1 PBD inh, G9a block, BAZ2B inh, JMJD2A Tudor inh)
OCCCNCc1ccc(Cl)cc1Cl	PLK1 PBD inh 29.9µM, G9a block inconclusive
Cc1ccc(C(c2c(C)[nH][nH]c2=O)c2c(C)[nH][nH]c2=O)cc1	PLK1 PBD inh 27µM
COC(=O)Nc1ccc(S(=O)(=O)N2CCCc3ccccc32)cc1	none
CC1C(=O)N2CCCc3cc(NC(=O)C(=O)NCCc4c[nH]c5ccccc45)cc1c32 (stereo not given)	G9a block 28µM, JMJD2A Tudor inh inconclusive
O=C(Cc1ccccc1[N+](=O)[O-])Nc1ccc(S(=O)(=O)N2CCCC2)cc1	none (no result: HP1b chromo inh, PLK1 PBD inh, JMJD2A Tudor inh)
COc1ccc(Cc2n[nH]c(=S)n2N)cc1OC	HP1b chromo inh inconclusive, PLK1 PBD inh 12µM, G9a block 3.2µM, BAZ2B inh inconclusive, 12-LOX inh inconclusive, JMJD2A Tudor inh 7.9µM
CC1C(=O)N2CCCc3cc(NC(=O)C(=O)NCCc4ccccc4)cc1c32 (stereo not given)	none
CN(C)C[C@H]1C[C@H](CO)CN(C(=O)c2ccccc2OCc2ccccc2)C1	none (no result: HP1b chromo inh, PLK1 PBD inh, G9a block, BAZ2B inh, JMJD2A Tudor inh)
CCN(CCn1cccn1)Cc1c(C(=O)N2CCCCCCC2)nc2ccc(Cl)cn12	G9a block 79.4µM
CSCc1c(C(=O)OCC(=O)c2ccc[nH]2)oc2ccccc12	G9a block 25µM (no result: 12-LOX inh)
COc1ccc(-c2nc(-c3cccs3)c(-c3cccs3)[nH]2)cc1O	G9a block inconclusive, BAZ2B inh 45µM, JMJD2A Tudor inh inconclusive
O=C(O)C1=C[C@H](c2ccc3c(c2)OCO3)C[C@H](OCc2ccc(CO)cc2)O1	none (no result: G9a block, BAZ2B inh)
CC1(C)OC1(C#N)c1ccccc1 (stereo not given)	none (no result: G9a block, BAZ2B inh)
CCc1ccc(NC(=O)CSc2nc(C)c(C(=O)Nc3ccc(Cl)cc3)c(-c3ccc(OC)cc3)c2C#N)cc1	none (no result: PLK1 PBD inh)
Cc1cccc(C)c1Nc1nnc(SCC(=O)NCc2cccs2)s1	none
N#Cc1ccc(/C=N/Nc2ccccc2C(F)(F)F)cc1	12-LOX inh 10µM (no result: HP1b chromo inh, PLK1 PBD inh, G9a block, BAZ2B inh, JMJD2A Tudor inh)
CCCc1cnc2c(c1SCC(=O)Nc1cccc(C)c1C)c(=O)n(C)c(=O)n2C	none (no result: PLK1 PBD inh)
CCOC(=O)N1CCN(C(=O)NC2CCCCC2)CC1	none
CCOc1ccc(C2CC(c3c(O)n(C4CCCCC4)c(=O)[nH]c3=O)=Nc3ccccc3S2)cc1 (stereo not given)	BAZ2B inh inconclusive, 12-LOX inh inconclusive (no result: PLK1 PBD inh)
COc1cccc(NC(=O)CN2CCN(CC(=O)Nc3ccc(F)cc3)CC2)c1	G9a block 35.5µM
CCOC(=O)c1c(NC(=O)C[n+]2ccc(Cc3ccccc3)cc2)sc(C)c1C	G9a block 45µM, 12-LOX inh 45µM
CCCCC(=O)NC(c1ccco1)c1c(O)ccc2ccccc12 (stereo not given)	none
O=C(O)c1ccc(NC(=S)NC(=O)c2cccc(COc3ccccc3)c2)cc1	PLK1 PBD inh inconclusive, G9a block 28µM, 12-LOX inh 7.9µM
O=C(CN1C(=O)NC2(CCCCC2)C1=O)Nc1cc(C(F)(F)F)ccc1N1CCOCC1	G9a block 50µM
CC(C)C(NS(=O)(=O)c1ccccc1)C(=O)NC1CCCC1 (stereo not given)	none (no result: G9a block)
O=C1[C@@H]2[C@H](Cc3ccc(O)cc3)N[C@]3(C(=O)Nc4ccccc43)[C@@H]2C(=O)N1c1ccc(F)cc1	G9a block inconclusive (no result: HP1b chromo inh, PLK1 PBD inh, JMJD2A Tudor inh)
Cc1noc([C@@H](C)NC(=O)C2CC2)c1C(=O)O	none (no result: HP1b chromo inh, PLK1 PBD inh, G9a block, BAZ2B inh, JMJD2A Tudor inh)
O=C(NN1C(=O)C2C3C=CC(O3)C2C1=O)c1cccc(Br)c1 (stereo not given)	G9a block inconclusive
CC1CC2OC2CC1COC(=O)C1CC2OC2CC1C (stereo not given)	none (no result: G9a block, BAZ2B inh)
CC(=O)c1ccc(NC(=O)CC(NCCC2=CCCCC2)C(=O)O)cc1 (stereo not given)	G9a block inconclusive, JMJD2A Tudor inh 13µM
CC1CCN(c2oc(-c3cccs3)nc2S(=O)(=O)c2ccc(Cl)cc2)CC1	HP1b chromo inh inconclusive, G9a block 7.94µM, BAZ2B inh inconclusive, JMJD2A Tudor inh inconclusive (no result: PLK1 PBD inh)
COc1cc(SSc2cc(OC)cc([N+](=O)[O-])c2N)c(N)c([N+](=O)[O-])c1	HP1b chromo inh inconclusive, PLK1 PBD inh 0.67µM, G9a block 0.45µM, BAZ2B inh 8.9µM, 12-LOX inh inconclusive, JMJD2A Tudor inh 1.4µM
COc1ccc2nc(NNC(=O)c3cc(=O)c4ccccc4o3)sc2c1	HP1b chromo inh inconclusive, G9a block 8.9µM, BAZ2B inh 50µM, 12-LOX inh inconclusive, JMJD2A Tudor inh 56µM
COc1ccc(NC(=O)Nc2sc(=S)n(C)c2C)cc1	PLK1 PBD inh inconclusive, G9a block 50µM
Cc1ccc2nc(-c3cccc(-c4nc5ccc(C)cc5o4)n3)oc2c1	HP1b chromo inh inconclusive, JMJD2A Tudor inh 18µM (no result: PLK1 PBD inh, G9a block, BAZ2B inh, 12-LOX inh)
Cc1ccc(S(=O)(=O)CC(=O)N(CCCN(C)C)c2nc3ccc(C)cc3s2)cc1	12-LOX inh inconclusive
CC(C)(C)OC(=O)N/N=C\c1ccc(OC(=O)c2ccco2)cc1	PLK1 PBD inh 24µM, JMJD2A Tudor inh 32µM
COc1cc(OC)c(C(=O)OCC(=O)N2CCN(S(=O)(=O)c3ccc(C)cc3C)CC2)cc1OC	none (no result: G9a block, BAZ2B inh)
CC(C)OC(=O)c1c(NC(=O)C2CC=CCC2C(=O)O)sc2c1CCCCC2 (stereo not given)	PLK1 PBD inh inconclusive, G9a block 45µM, BAZ2B inh inconclusive, 12-LOX inh inconclusive
O=C(O)CCCNS(=O)(=O)c1ccc(NCc2ccccc2)c(C(=O)O)c1	G9a block 22µM
CC(=O)c1ccc(OCCCC(=O)NC(C)c2ccc(S(N)(=O)=O)cc2)cc1 (stereo not given)	none (no result: BAZ2B inh)
